# Data taken from the supplement of paper PMC8728848.
# This is one part of a sample in which the strongest signals are shown more often than they occur.
# How the values were obtained:
# Experiment in all cases: glycan array binding signal (z-score within array); higher = stronger binding
# Conditions in all cases: glycan notation: IUPAC condensed, linker removed
# [1] = target: Glc(a1-4)Glc(a1-4)Glc(a1-4)Glc
# How it was run: (§1)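 The binding signal is a Z-score computed within each array and averaged over linkers. Arrays of the same protein sequence at different concentrations or buffers were also averaged together. Data originate from 3228 arrays in the Consortium for Functional Glycomics database, kept only where the protein sequence was available.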
# [2] = target: GlcNAc(a1-4)Gal(b1-3)GlcNAc
# How it was run: as §1
# [3] = target: GlcNAc(a1-4)Gal(b1-4)GlcNAc(b1-3)Gal(b1-4)Glc
# How it was run: as §1
# [4] = target: GlcNAc(b1-2)Man(a1-3)[GlcNAc(b1-2)Man(a1-6)]Man(b1-4)GlcNAc(b1-4)GlcNAc
# How it was run: as §1
# [5] = target: GlcNAc(b1-2)[GlcNAc(b1-6)]Man(a1-6)[GlcNAc(b1-2)Man(a1-3)]Man(b1-4)GlcNAc(b1-4)GlcNAc
# How it was run: as §1
# [6] = target: GlcNAc(b1-3)Gal(b1-4)GlcNAc(b1-2)[GlcNAc(b1-3)Gal(b1-4)GlcNAc(b1-6)]Man(a1-6)[GlcNAc(b1-3)Gal(b1-4)GlcNAc(b1-2)Man(a1-3)]Man(b1-4)GlcNAc(b1-4)GlcNAc
# How it was run: as §1
# [7] = target: GlcNAc(b1-3)Gal(b1-4)GlcNAc(b1-3)[GlcNAc(b1-3)Gal(b1-4)GlcNAc(b1-3)]GalNAc
# How it was run: as §1
# [8] = target: Man(a1-2)Man(a1-3)[Man(a1-2)Man(a1-6)]Man(a1-6)[Man(a1-2)Man(a1-2)Man(a1-3)]Man
# How it was run: as §1
# [9] = target: Man(b1-4)GlcNAc
# How it was run: as §1
# [10] = target: Neu5Ac(a2-3)Gal(b1-3)GlcNAc(b1-2)Man(a1-3)[Neu5Ac(a2-3)Gal(b1-3)GlcNAc(b1-2)Man(a1-6)]Man(b1-4)GlcNAc(b1-4)GlcNAc
# How it was run: as §1
# [11] = target: Neu5Ac(a2-3)Gal(b1-3)GlcNAc(b1-4)Gal(b1-4)Glc
# How it was run: as §1
# [12] = target: Neu5Ac(a2-3)Gal(b1-4)GlcNAc(b1-3)Gal(b1-4)GlcNAc(b1-3)Gal(b1-4)GlcNAc
# How it was run: as §1
# [13] = target: Neu5Ac(a2-3)Gal(b1-4)GlcNAc(b1-6)[Gal(b1-3)]GalNAc
# How it was run: as §1
# [14] = target: Neu5Ac(a2-3)Gal(b1-4)[Fuc(a1-3)]GlcNAc(b1-3)Gal(b1-4)[Fuc(a1-3)]GlcNAc(b1-3)Gal(b1-4)[Fuc(a1-3)]GlcNAc
# How it was run: as §1
# [15] = target: Neu5Ac(a2-3)[Neu5Ac(a2-6)]GalNAc
# How it was run: as §1
# [16] = target: Neu5Ac(a2-6)Gal(b1-4)GlcNAc(b1-2)[Neu5Ac(a2-6)Gal(b1-4)GlcNAc(b1-6)]Man(a1-6)[Neu5Ac(a2-6)Gal(b1-4)GlcNAc(b1-2)Man(a1-3)][GlcNAc(b1-4)]Man(b1-4)GlcNAc(b1-4)GlcNAc
# How it was run: as §1
# [17] = target: Neu5Ac(a2-6)Gal(b1-4)GlcNAc(b1-3)Gal(b1-3)GlcNAc
# How it was run: as §1
# [18] = target: Neu5Ac(a2-6)Gal(b1-4)GlcNAc(b1-3)Gal(b1-4)GlcNAc(b1-6)[Gal(b1-3)]GalNAc
# How it was run: as §1
# [19] = target: Neu5Ac(a2-6)Gal(b1-4)GlcNAc(b1-3)Gal(b1-4)[Fuc(a1-3)]GlcNAc(b1-3)Gal(b1-4)[Fuc(a1-3)]GlcNAc
# How it was run: as §1
# [20] = target: Neu5Ac(a2-6)Gal(b1-4)GlcNAc(b1-3)[Neu5Ac(a2-6)Gal(b1-4)GlcNAc(b1-6)]GalNAc
# How it was run: as §1
# [21] = target: Neu5Ac(a2-6)Gal(b1-4)GlcNAc(b1-6)[Gal(b1-3)]GalNAc
# How it was run: as §1
# [22] = target: Neu5Ac(a2-6)GlcNAc(b1-4)GlcNAc
# How it was run: as §1
# [23] = target: Neu5Ac(a2-6)GlcNAc(b1-4)GlcNAc(b1-4)GlcNAc
# How it was run: as §1
# [24] = target: Neu5Ac(a2-8)Neu5Ac(a2-3)Gal(b1-4)Glc
# How it was run: as §1
# [25] = target: Neu5Ac(a2-8)Neu5Ac(a2-8)Neu5Ac(a2-3)Gal(b1-4)Glc
# How it was run: as §1
# [26] = target: Neu5Ac(a2-8)Neu5Gc(a2-3)Gal(b1-4)GlcNAc
# How it was run: as §1
# [27] = target: Neu5Gc(a2-3)Gal(b1-4)GlcNAc(b1-3)Gal(b1-4)GlcNAc(b1-2)Man(a1-3)[Neu5Gc(a2-3)Gal(b1-4)GlcNAc(b1-3)Gal(b1-4)GlcNAc(b1-2)Man(a1-6)]Man(b1-4)GlcNAc(b1-4)GlcNAc
# How it was run: as §1
# [28] = target: Neu5Gc(a2-8)Neu5Gc(a2-6)Gal(b1-4)GlcNAc
# How it was run: as §1
binder,measurement,setting,value
"SfaEH (Escherichia coli), Q1RDG5 (protein) LLCRNNQTGQVFNSGDTSFRVNVSPVVQYDKSISVLDLSQLVSCQNEDSTGQNYDYLKILKGSGFSPALDTKTYGRLDFTSRPTGYARQLPLQFDLQVTEAFYQYGVWKPFPAKLYLYPAPGVFGKVINNGDLLATLYVNKFSTKGQEAGERNFTWRFYATNDVYIQTGTCRVSSNNVKVDLPSYPGGPVTVPLTVRCDQTQSVSYTLSGPVTGSGNTVFANTAASGSGGVGIQLSDNVGPVPAGQPRSLGQVGSSPVSLGLKASYALTGQASPTPGAVQSVINVTFSYN",glycan array binding signal (z-score),[1],-0.651
same,glycan array binding signal (z-score),[2],-0.403
same,glycan array binding signal (z-score),[3],-0.748
same,glycan array binding signal (z-score),[4],0.345
same,glycan array binding signal (z-score),[5],-0.668
same,glycan array binding signal (z-score),[6],2.3
same,glycan array binding signal (z-score),[7],0.026
same,glycan array binding signal (z-score),[8],0.008
same,glycan array binding signal (z-score),[9],-0.49
same,glycan array binding signal (z-score),[10],-0.547
same,glycan array binding signal (z-score),[11],-0.421
same,glycan array binding signal (z-score),[12],7.11
same,glycan array binding signal (z-score),[13],2.32
same,glycan array binding signal (z-score),[14],0.9
same,glycan array binding signal (z-score),[15],3.69
same,glycan array binding signal (z-score),[16],-0.534
same,glycan array binding signal (z-score),[17],-0.233
same,glycan array binding signal (z-score),[18],0.079
same,glycan array binding signal (z-score),[19],-0.154
same,glycan array binding signal (z-score),[20],2.22
same,glycan array binding signal (z-score),[21],0.841
same,glycan array binding signal (z-score),[22],-0.508
same,glycan array binding signal (z-score),[23],1.19
same,glycan array binding signal (z-score),[24],0.69
same,glycan array binding signal (z-score),[25],0.437
same,glycan array binding signal (z-score),[26],-0.786
same,glycan array binding signal (z-score),[27],-0.442
same,glycan array binding signal (z-score),[28],2.33
